From PubChem BioAssay AID1159580 (chemical genetic matrix, 2015)
Where “and” joins values, the source holds several entries; their conditions need not be identical. Equal values may be shown once. Out of some 5,500 compounds screened, about 2,000 (36%) were called active. About 18% were inconclusive and are not listed. No stated cut-off is given here; in the data, active means normalized growth mostly below about 0.91 (no sharp cut-off); inconclusive means no clear call, values can overlap the other calls; inactive means mostly above about 0.92. The list shows a part of the results.

Assay: chemical genetic growth profiling, strain panel (AID 1159580);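 further: tested at 20 µM; growth read once vehicle control cultures reached saturation at 30 °C; 1 = growth at the plate median or of vehicle wells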
Details: growth OD
[1] = S. cerevisiae deletion strains, locus YAL013W, strain DEP1, stronger effect = lower value
[2] = S. cerevisiae deletion strains, locus YBR229C, strain ROT2, stronger effect = lower value
[3] = S. cerevisiae deletion strains, locus YDL101C, strain DUN1, stronger effect = lower value
[4] = S. cerevisiae deletion strains, locus YDR150W, strain NUM1, stronger effect = lower value
[5] = S. cerevisiae deletion strains, locus YEL061C, strain CIN8, stronger effect = lower value
[6] = S. cerevisiae deletion strains, locus YGR078C, strain PAC10, stronger effect = lower value
[7] = S. cerevisiae deletion strains, locus YHR030C, strain SLT2, stronger effect = lower value
[8] = S. cerevisiae deletion strains, locus YHR087W, strain rtc3, stronger effect = lower value
[9] = S. cerevisiae deletion strains, locus YJR043C, strain POL32, stronger effect = lower value
[10] = S. cerevisiae deletion strains, locus YJR075W, strain HOC1, stronger effect = lower value
[11] = S. cerevisiae deletion strains, locus YLR039C, strain RIC1, stronger effect = lower value
[12] = S. cerevisiae deletion strains, locus YLR058C, strain SHM2 (second series), stronger effect = lower value
[13] = S. cerevisiae deletion strains, locus YLR085C, strain ARP6, stronger effect = lower value
[14] = S. cerevisiae deletion strains, locus YLR262C, strain YPT6, stronger effect = lower value
[15] = S. cerevisiae deletion strains, locus YML094W, strain GIM5, stronger effect = lower value
[16] = S. cerevisiae deletion strains, locus YMR219W, strain ESC1, stronger effect = lower value
[17] = S. cerevisiae deletion strains, locus YMR263W, strain SAP30, stronger effect = lower value
[18] = S. cerevisiae deletion strains, locus YNL153C, strain GIM3, stronger effect = lower value
[19] = S. cerevisiae deletion strains, locus YNL298W, strain CLA4 (second series), stronger effect = lower value
[20] = S. cerevisiae deletion strains, locus YNL322C, strain KRE1, stronger effect = lower value
[21] = S. cerevisiae deletion strains, locus YNR030W, strain Alg12, stronger effect = lower value
[22] = S. cerevisiae deletion strains, locus YOL006C, strain TOP1, stronger effect = lower value
[23] = S. cerevisiae deletion strains, locus YPL055C, strain LGE1, stronger effect = lower value
[24] = S. cerevisiae deletion strains, locus YPL241C, strain CIN2, stronger effect = lower value
[25] = S. cerevisiae deletion strains, locus YPR135W, strain CTF4, stronger effect = lower value

Measured: normalized growth

CSC(=Nc1ccc(C(C)C)cc1)NC#N
inactive: [1] 0.993 | [2] 0.978 | [3] 1.02 | [4] 0.916 | [5] 1 | [6] 0.98 | [7] 0.88 | [8] 0.97 | S. cerevisiae deletion strains, locus YJL187C, strain SWE1, stronger effect = lower value 0.981 | [9] 0.982 | [10] 0.936 | [11] 0.971 | [12] 0.955 | [13] 0.86 | [14] 0.943 | [15] 1.04 | [16] 0.97 | [17] 0.978 | S. cerevisiae deletion strains, locus YNL128W, strain TEP1, stronger effect = lower value 0.965 | [18] 1 | [19] 0.947 | [20] 0.986 | [21] 0.988 | [22] 0.839 | [23] 0.985 | [24] 0.908 | [25] 0.855

O=C(c1ccc(Cl)cc1)N1CCN(c2ccc(C(F)(F)F)cn2)CC1
inactive: [1] 0.934 | S. cerevisiae deletion strains, locus YAR019C, strain CDC15, stronger effect = lower value 0.973 | S. cerevisiae deletion strains, locus YBL105C, strain PKC1, stronger effect = lower value 0.992 | S. cerevisiae deletion strains, locus YBR135W, strain CKS1, stronger effect = lower value 0.997 | S. cerevisiae deletion strains, locus YBR136W, strain MEC1, stronger effect = lower value 0.988 | S. cerevisiae deletion strains, locus YBR160W, strain CDC28, stronger effect = lower value 0.973 | S. cerevisiae deletion strains, locus YDL017W, strain CDC7, stronger effect = lower value 0.995 | S. cerevisiae deletion strains, locus YDL028C, strain MPS1, stronger effect = lower value 0.968 | [3] 0.986 and 0.988 | S. cerevisiae deletion strains, locus YDL108W, strain KIN28, stronger effect = lower value 0.979 | S. cerevisiae deletion strains, locus YDL132W, strain cdc53, stronger effect = lower value 0.988 | S. cerevisiae deletion strains, locus YDL214C, strain PRR2, stronger effect = lower value 0.937 | S. cerevisiae deletion strains, locus YDR052C, strain DBF4, stronger effect = lower value 1 | S. cerevisiae deletion strains, locus YDR054C, strain cdc34, stronger effect = lower value 0.978 | [4] 0.843 | S. cerevisiae deletion strains, locus YDR226W, strain ADK1, stronger effect = lower value 0.979 | S. cerevisiae deletion strains, locus YDR477W, strain SNF1, stronger effect = lower value 0.936 | S. cerevisiae deletion strains, locus YER123W, strain YCK3, stronger effect = lower value 0.913 | S. cerevisiae deletion strains, locus YER133W, strain GLC7, stronger effect = lower value 0.955 | S. cerevisiae deletion strains, locus YFL009W, strain cdc4, stronger effect = lower value 0.967 | S. cerevisiae deletion strains, locus YFL029C, strain CAK1, stronger effect = lower value 0.981 | S. cerevisiae deletion strains, locus YFR003C, strain YPI1, stronger effect = lower value 0.993 | S. cerevisiae deletion strains, locus YFR019W, strain FAB1, stronger effect = lower value 0.968 | S. cerevisiae deletion strains, locus YFR028C, strain CDC14, stronger effect = lower value 0.978 | S. cerevisiae deletion strains, locus YGR040W, strain KSS1, stronger effect = lower value 0.954 | S. cerevisiae deletion strains, locus YGR052W, strain FMP48, stronger effect = lower value 0.978 | [6] 0.933 | S. cerevisiae deletion strains, locus YGR092W, strain DBF2, stronger effect = lower value 0.89 | S. cerevisiae deletion strains, locus YHR079C, strain IRE1, stronger effect = lower value 0.88 | S. cerevisiae deletion strains, locus YHR082C, strain KSP1, stronger effect = lower value 0.96 | [8] 0.947 | S. cerevisiae deletion strains, locus YHR205W, strain SCH9, stronger effect = lower value 0.857 | S. cerevisiae deletion strains, locus YIL147C, strain SLN1, stronger effect = lower value 0.986 | S. cerevisiae deletion strains, locus YJL095W, strain BCK1, stronger effect = lower value 0.892 | S. cerevisiae deletion strains, locus YJL128C, strain PBS2, stronger effect = lower value 0.942 | S. cerevisiae deletion strains, locus YJL157C, strain FAR1, stronger effect = lower value 0.979 | S. cerevisiae deletion strains, locus YJR016C, strain ILV3, stronger effect = lower value 0.986 | [9] 0.993 | S. cerevisiae deletion strains, locus YJR066W, strain TOR1 (second series), stronger effect = lower value 0.974 | S. cerevisiae deletion strains, locus YJR066W, strain TOR1, stronger effect = lower value 0.891 | S. cerevisiae deletion strains, locus YKL048C, strain ELM1, stronger effect = lower value 0.963 | S. cerevisiae deletion strains, locus YKL067W, strain YNK1, stronger effect = lower value 0.925 | S. cerevisiae deletion strains, locus YKL101W, strain HSL1, stronger effect = lower value 0.911 | S. cerevisiae deletion strains, locus YKL193C, strain SDS22, stronger effect = lower value 0.988 | S. cerevisiae deletion strains, locus YKL203C, strain TOR2, stronger effect = lower value 1.02 | [11] 1.16 | [12] 0.974 | S. cerevisiae deletion strains, locus YLR133W, strain CKI1, stronger effect = lower value 0.95 | [14] 1.1 | S. cerevisiae deletion strains, locus YLR403W, strain SFP1, stronger effect = lower value 0.957 | S. cerevisiae deletion strains, locus YML070W, strain DAK1, stronger effect = lower value 0.921 | S. cerevisiae deletion strains, locus YMR001C, strain CDC5, stronger effect = lower value 0.977 | S. cerevisiae deletion strains, locus YMR205C, strain PFK2 (second series), stronger effect = lower value 0.957 | [16] 0.958 | [17] 0.963 | S. cerevisiae deletion strains, locus YMR277W, strain FCP1, stronger effect = lower value 0.962 | S. cerevisiae deletion strains, locus YNL006W, strain LST8, stronger effect = lower value 0.983 | S. cerevisiae deletion strains, locus YNL020C, strain ARK1, stronger effect = lower value 0.956 | S. cerevisiae deletion strains, locus YNL161W, strain CBK1, stronger effect = lower value 0.994 | S. cerevisiae deletion strains, locus YNL183C, strain NPR1, stronger effect = lower value 0.979 | S. cerevisiae deletion strains, locus YNL207W, strain RIO2, stronger effect = lower value 0.985 | S. cerevisiae deletion strains, locus YNL222W, strain SSU72, stronger effect = lower value 0.982 | S. cerevisiae deletion strains, locus YNL307C, strain MCK1 (second series), stronger effect = lower value 0.931 | [20] 0.982 | S. cerevisiae deletion strains, locus YOL078W, strain AVO1, stronger effect = lower value 0.982 | S. cerevisiae deletion strains, locus YOL136C, strain PFK27, stronger effect = lower value 0.908 | S. cerevisiae deletion strains, locus YOR061W, strain CKA2, stronger effect = lower value 0.965 | S. cerevisiae deletion strains, locus YOR119C, strain RIO1, stronger effect = lower value 0.958 | S. cerevisiae deletion strains, locus YOR231W, strain MKK1, stronger effect = lower value 0.853 | S. cerevisiae deletion strains, locus YOR329C, strain SCD5, stronger effect = lower value 0.992 | S. cerevisiae deletion strains, locus YPL031C, strain PHO85, stronger effect = lower value 0.941 | [23] 0.919 | S. cerevisiae deletion strains, locus YPL153C, strain RAD53, stronger effect = lower value 0.93 | S. cerevisiae deletion strains, locus YPL204W, strain HRR25, stronger effect = lower value 0.963 | S. cerevisiae deletion strains, locus YPL209C, strain IPL1, stronger effect = lower value 0.991 | [24] 1.01 | S. cerevisiae deletion strains, locus YPR025C, strain CCL1, stronger effect = lower value 0.987 | S. cerevisiae deletion strains, locus YPR106W, strain ISR1, stronger effect = lower value 0.975 | S. cerevisiae deletion strains, locus YPR111W, strain DBF20, stronger effect = lower value 0.955 | [25] 0.671 | S. cerevisiae deletion strains, strain NNK1, stronger effect = lower value 0.977 | S. cerevisiae deletion strains, strain TSCII, stronger effect = lower value 0.972
active: [2] 0.824 | [5] 0.8 | S. cerevisiae deletion strains, locus YGR229C, strain SMI1, stronger effect = lower value 0.551 | [7] 0.0888 and 0.729 | [10] 1.11 [resistant] | [13] 0.436 | S. cerevisiae deletion strains, locus YLR113W, strain HOG1, stronger effect = lower value 0.813 | [15] 0.802 | S. cerevisiae deletion strains, locus YMR307W, strain GAS1, stronger effect = lower value 0.272 | [18] 0.911 | [19] 0.563 | [21] 0.861 | [22] 0.661 | S. cerevisiae deletion strains, locus YPL256C, strain CLN2, stronger effect = lower value 0.8 | S. cerevisiae strains, strain wild type, stronger effect = lower value 0.862
